We go through 14 compounds from PubChem BioAssay AID2284339 (EPA ToxCast).

The AC50 is the midpoint of the concentration-response curve, whichever way the signal moves.

Active and inactive are the calls of the source. How the source made its calls: active means hit-call score of the fitted dose curve at least 0.9, where 1 is the maximum; inactive means score below 0.9.

This assay deals with NCBI gene 100038242. Kind of assay: CCTE_GLTED_xDIO3: CCTE's Xenopus Iodothyronine Deiodinase Type 3 (xDIO3) Inhibition Assay, Great Lakes Toxicology and Ecology Division (GLTED) Lab. The protocol:
CCTE_GLTED_xDIO3 is a cell-free, single-readout assay designed to test the inhibitory activity of chemicals toward Xenopus (frog) iodothyronine Deiodinase Type 3 (DIO3) enzyme. Enzyme is incubated in presence of test chemical for 3 hours during which uninhibited enzyme liberates free iodide from substrate. Free iodide is measured in a second step using the Sandell-Kolthoff method.CCTE_GLTED_xDIO3 is the assay component measured from the CCTE_GLTED_xDIO assay. It is designed to make measurements of enzyme activity, a form of enzyme reporter, as detected with absorbance signals by spectrophotometry.Data from the assay component CCTE_GLTED_xDIO3 was analyzed at the assay endpoint CCTE_GLTED_xDIO3 in the positive analysis fitting direction relative to DMSO as the negative control and baseline of activity. Using a type of enzyme reporter, loss-of-signal activity can be used to understand deiodinase Type 3 activity. To generalize the intended target to other relatable targets, this assay endpoint is annotated to the 'deiodinase' intended target family, where the subfamily is 'deiodinase Type 3'.
[…]
In the case of `O=C(Cl)C(F)(F)C(F)(F)C(F)(F)C(F)(F)C(F)(F)C(F)(F)C(F)(F)C(F)(F)F`, the compound was classed as inactive.
With `COc1cc(O)c(CC=C(C)C)c(O)c1C(=O)/C=C/c1ccc(O)cc1`, the AC50 was 0.16 µM (active).
Still for that read-out and setting: the result for `C=C(C)C(=O)OCC(F)(F)C(F)(F)C(F)(F)C(F)F` reads 17.7 µM (active); that for `O=C(O)C(F)(F)C(F)(F)C(F)(F)C(F)(F)C(F)(F)C(F)(F)C(F)(F)C(F)(F)C(F)(F)C(F)F`, 161 µM (active); that for `C=CC(=O)OCC(F)(F)C(F)(F)C(F)(F)C(F)(F)COC(=O)C=C`, 15.9 µM (active).
For `C=C(C)C(=O)OCC(F)(F)C(F)(F)C(F)(F)F`, the compound was called inactive.
The same measure, in the same setting: the result for `O=P(O)(O)CCC(F)(F)C(F)(F)C(F)(F)C(F)(F)C(F)(F)C(F)(F)C(F)(F)C(F)(F)F` reads “inactive”.
With `C=CC(=O)OCC(F)(F)C(F)(F)C(F)(F)C(F)(F)C(F)(F)C(F)(F)C(F)(F)C(F)F`, the AC50 was 20.7 µM (active).
Consider `O=C(O)C(F)(F)C(F)(F)C(F)(F)C(F)(F)C(F)(F)C(F)(F)C(F)(F)C(F)(F)C(F)(F)C(F)(F)C(F)(F)C(F)(F)F`, for which the compound was called inactive.
On to `O=C(O)C(F)(F)C(F)(F)C(F)(F)C(F)(F)C(F)(F)C(F)(F)C(F)(F)C(F)(F)Cl`, for which the result was inactive.
For `C=CC(=O)OCCC(F)(F)C(F)(F)C(F)(F)C(F)(F)F`, the AC50 was 24.4 µM (active).
On the same count and under the same terms, the result for `O=C(O)C(F)(F)OC(F)(F)C(F)(F)OC(F)(F)C(F)(F)OC(F)(F)C(F)(F)C(F)(F)C(F)(F)F` reads 72.2 µM (active); that for `C=CC(=O)OCC(F)(F)C(F)(F)C(F)(F)COC(=O)C=C`, 33.5 µM (active).
On the same count and under the same terms, the result for `OC(O)(C(F)C(O)(O)C(F)(F)F)C(F)(F)F` reads 19.8 µM (active).
